# ± gives the standard deviation of the averaged measurements.
# Tests used:
# [1] = system: (+)-isopinocamphone A-neuron OSN class; assay: net action potential response of A-neuron (blank-subtracted) (spikes/s (Hz)); higher = stronger excitation; conditions: 10 µg on filter paper; neuron: A neuron (large spike amplitude)
# Procedure, shortened: (§1)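 Each compound was loaded at 10 μg in paraffin oil onto filter paper in a pipette and puffed for 0.5 s at 0.3 L/min into a humidified, charcoal-filtered airstream flowing at 1.8 L/min. Tungsten electrodes recorded from single sensilla on one fixed antenna of live lab-reared adult Ips typographus. The response was a spike rate in spikes/s from the A-neuron (large amplitude) or B-neuron (small amplitude), counted in AutoSpike, corrected for the pre-stimulus count and for the blank, and averaged across sensilla. Counting windows lasted 0.5 s, and 1–4 sensilla were used.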
# [2] = system: (+)-trans-4-thujanol A-neuron OSN class; assay: as above; conditions: 10 µg on filter paper; neuron: A neuron (large spike amplitude)
# Procedure, shortened: as §1
# [3] = system: (5S,7S)-trans-conophthorin A-neuron OSN class; assay: as above; conditions: 10 µg on filter paper; neuron: A neuron (large spike amplitude)
# Procedure, shortened: as §1
# [4] = system: ipsdienol A-neuron OSN class; assay: as above; conditions: 10 µg on filter paper; neuron: A neuron (large spike amplitude)
# Procedure, shortened: as §1
# [5] = system: myrcene A-neuron OSN class; assay: as above; conditions: 10 µg on filter paper; neuron: A neuron (large spike amplitude)
# Procedure, shortened: as §1
# [6] = system: p-cymene A-neuron OSN class; assay: as above; conditions: 10 µg on filter paper; neuron: A neuron (large spike amplitude)
# Procedure, shortened: as §1
# [7] = system: lanierone-responsive B-neuron OSN class (ItypOR36); assay: net action potential response of lanierone B-neuron (blank-subtracted) (spikes/s (Hz)); higher = stronger excitation; conditions: 10 µg on filter paper, neuron: B neuron (small spike amplitude)
# Procedure, shortened: as §1
# [8] = co-localized A-neuron class: (4S)-cis-verbenol
# [9] = co-localized A-neuron class: (5S,7S)-trans-conophthorin
# [10] = co-localized A-neuron class: (+)-isopinocamphone
# [11] = co-localized A-neuron class: (+)-trans-4-thujanol
# [12] = co-localized A-neuron class: ipsdienol
# [13] = co-localized A-neuron class: myrcene
# [14] = co-localized A-neuron class: p-cymene
SMILES,net action potential response [1],net action potential response [2],net action potential response [3],net action potential response [4],net action potential response [5],net action potential response [6],"net action potential response [7, 8]","net action potential response [7, 9]","net action potential response [7, 10]","net action potential response [7, 11]","net action potential response [7, 12]","net action potential response [7, 13]","net action potential response [7, 14]"
CC1=CC(=O)[C@@H]2C[C@H]1C2(C)C [(-)-Verbenone],0.667 ± 1.1,1 ± 4.8,-5 ± 4.8,2 ± 2,-6,-0.667 ± 3.1,1.33 ± 6.4,-0.667 ± 1.1,-4.67 ± 6.1,4 ± 6.7,2 ± 4,6,2 ± 2
CC1=CCC(=C(C)C)CC1 [Terpinolene],3.33 ± 5.8,0.5 ± 5.5,4 ± 6.9,–,2,20 ± 16,4.67 ± 6.4,2 ± 2,-4 ± 2,-3 ± 3.8,2 ± 5.3,-8,0.667 ± 2.3
Cc1ccc(C(C)C)cc1 [p-Cymene],-0.667 ± 2.3,0.5 ± 5.3,3.5 ± 3.4,–,0,146 ± 65,-3.33 ± 3.1,0.5 ± 2.5,-2 ± 3.5,-1.5 ± 4.4,-1.33 ± 5,4,-3.33 ± 5.8
C=C(C)[C@@H]1CC=C(C)CC1 [(-)-Limonene],-0.667 ± 4.2,2 ± 1.6,0 ± 2,5.33 ± 1.1,6,26.7 ± 13,-1.33 ± 5.8,-2.67 ± 3.1,-0.667 ± 2.3,2.5 ± 5.3,1.33 ± 4.6,-8,-1.33 ± 4.2
CC12CCC(CC1=O)C2(C)C (racemic) [(±)-Camphor],125 ± 40,2 ± 5.7,5.33 ± 7,–,-6,6.67 ± 16,-2.67 ± 3.1,0,-6.67 ± 2.3,-1.5 ± 1,-2.67 ± 6.1,-2,1 ± 1.4
C=CC(C)(C)O [2-Methyl-3-buten-2-ol],0.667 ± 1.1,7 ± 11,3.33 ± 4.2,0 ± 4,-8,1 ± 1.4,–,–,–,–,–,–,–
CCC/C=C/C=O [(E)-hex-2-enal],-3.33 ± 2.3,1 ± 5.8,4.67 ± 4.2,–,2,3 ± 1.4,–,–,–,–,–,–,–
COc1ccc(C)cc1 [4-Methyl anisole],7.33 ± 4.6,6.5 ± 3.4,2 ± 2,–,-4,44 ± 12,–,–,–,–,–,–,–
CC(=O)OCCC(C)C [3-Methylbutyl acetate],4.67 ± 4.2,3.33 ± 3.1,-2.67 ± 4.6,0 ± 6.9,10,6.67 ± 5,–,–,–,–,–,–,–
"CC12CCC(CC1)C(C)(C)O2 [1,8-Cineole]",-2.67 ± 2.3,1 ± 3.8,2.67 ± 10,–,8,13.3 ± 11,4 ± 9.2,-6.67 ± 6.1,0.667 ± 4.2,-1 ± 2.6,0 ± 10,-4,0 ± 5.3
CC1=CCC(C(C)C)=CC1 [γ-Terpinene],-0.667 ± 3.1,-1 ± 4.2,3 ± 4.8,–,6,117 ± 49,-2 ± 5.3,0.5 ± 6,-0.667 ± 6.1,-0.5 ± 1.9,0 ± 6,-6,-4 ± 3.5
C=CCc1ccc(OC)c(OC)c1 [Eugenol methyl ether],-0.667 ± 5.8,0 ± 1.6,4 ± 2.3,1.33 ± 1.1,0,4.67 ± 5,–,–,–,–,–,–,–
CC/C=C/CCO,8.67 ± 14,27.5 ± 23,-2 ± 2,–,-4,0.667 ± 3.1,2 ± 4,-5.33 ± 6.1,-2 ± 5.3,-0.5 ± 6.6,0 ± 4,-2,-0.667 ± 3.1
"CC1=CCC2C(C1)C2(C)C (single isomer, unassigned; (+)) [(+)-3-Carene]",2 ± 5.3,7.5 ± 6.8,6.67 ± 4.6,–,12,50.7 ± 18,1.33 ± 13,3.33 ± 2.3,-2.67 ± 5,-2.5 ± 2.5,-1.33 ± 4.2,-2,-3.33 ± 4.2
